MITF TRPM1 HTS: activators of MITF-driven TRPM1 promoter reporter, primary screen, cell-based, SK-MEL-5, luciferase, single point; SK-MEL-5 TRPM1-promoter luciferase, 24 h; % of positive control, neutral wells = 0; activation, % at 12.5 µM; 300,000 tested, 0.75% active;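 active = mean activation of at least 80% with every replicate also reaching 80%; inconclusive = mean reaches 80% but some replicate falls short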;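 also: 0% = neutral control wells and 100% = parthenolide positive control wells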
TRPM1 prom inh: inhibitors of MITF-dependent TRPM1 promoter reporter, primary screen, cell-based, SK-MEL-5, single point, luciferase; 330,000 tested, 0.83% active; inhibition, % at 12.5 µM; AID 488899, 2010; SK-MEL-5 TRPM1 promoter luciferase, 24 h;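 active = mean inhibition across replicates of 60% or more, whatever share of single replicates reaches that level; inconclusive = some that reach 60%, reason not given; inactive = mean inhibition across replicates below 60%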
LMP1 NFkB inh: EBV LMP1-driven NF-kappaB luciferase reporter inhibitors, primary screen, cell-based, luminescence, single point. 350,000 tested, 0.69% active. AID 504558, 2011. LMP1-induced NF-kappaB luciferase reporter cells. inhibition, % at 12.5 µM; in the data active = inhibition above about 41%; inconclusive = no clear call, values can overlap the other calls;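 also: 0% = neutral control wells and 100% = reference inhibitor control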
LGR2 inh: inhibitors of bursicon-induced LGR2 CRE-luciferase signal, primary screen, cell-based, HEK293, CRE-luciferase reporter, bursicon stimulation; bursicon-stimulated, 4 h; inhibition, % at 9.99 µM; 380,000 tested, 0.35% active; AID 720647, 2013;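 active = drop in luminescence signal, shown as inhibition above about 50% in the replicate tests, limit read from the data, passing the limit was not always enough; inconclusive = probably only some replicates passing the limit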;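 also: agonist challenge used bursicon conditioned medium at about half maximal strength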
TWEAK-Fn14 inh: inhibitors of TWEAK-Fn14 signaling, primary screen, luciferase reporter cells, uHTS. 360,000 tested, 2% active. inhibition, % at 10 µM. AID 1159606, 2016. TWEAK-stimulated Fn14 reporter cells, luciferase luminescence, 8 h; in the data active = inhibition above about 50%
TROY signal inh: inhibitors of TROY-driven NF-kB signaling, primary screen, Q293 LMP1-TROYcd cells, NF-kB luciferase, uHTS; Q293 LMP1-TROYcd NF-kB luciferase reporter, 4 h; inhibition, % at 10 µM; 360,000 tested, 0.98% active; AID 1347056, 2019;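 active = compounds whose plate-normalised and pattern-corrected inhibition of the luciferase reporter signal at the single screening dose is 50% or more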
An asterisk follows results filed as active; ? = inconclusive; · = not tested or not shown. Sampled rows, rich in hits. Any-hit rate of the full collection: about 3%.

SMILES	MITF TRPM1 HTS	TRPM1 prom inh	LMP1 NFkB inh	LGR2 inh	TWEAK-Fn14 inh	TROY signal inh
CO[C@H]1CN(C)C(=O)c2ccc(NC(C)=O)cc2OC[C@@H](C)N(C(=O)C2CCOCC2)C[C@H]1C	·	·	·	9	·	·
C[C@H](CO)N1C[C@H](C)[C@H](CN(C)Cc2ccccc2F)Oc2cc(C#CC3CC3)ccc2S1(=O)=O	·	·	·	-6	·	·
COc1ccc(NC(=O)CSc2ccc(NC(C)=O)cc2)cc1S(=O)(=O)N1CCOCC1	1	-1	1	5	-14	3
Cc1ccc(/C=C2\SC(=S)N(CCCC(=O)Nc3cccnc3)C2=O)cc1	-22	25	72*	·	27	15
Cc1ccc(/C=C/C(=O)NCCc2ccccc2)o1	57	-58	-86	-14	67*	1
O=C(CSc1nc2ccccc2c(=O)n1Cc1ccco1)c1ccc(F)cc1	15	-14	3	·	58*	64*
Cc1noc(C)c1NC(=O)N(C)C[C@H]1Oc2ncc(C#CCN(C)C)cc2C(=O)N([C@H](C)CO)C[C@H]1C	·	·	·	-24	·	·
CCOc1ccccc1/C=C/c1onc(C)c1S(=O)(=O)N1CCC(C(=O)N(CC)CC)CC1	-1	3	60*	11	-8	2
O=C1C(Cl)=C(NCCCO)C(=O)c2ccccc21	-82	84*	-3	·	-23	-26
C[C@@H]1CN([C@@H](C)CO)C(=O)c2cc(NS(=O)(=O)c3ccc(F)cc3)ccc2O[C@@H](C)CCCCO[C@H]1CN(C)C(=O)C1CCCCC1	·	·	·	14	·	·
COc1ccc(C(=O)NCCn2cc(SCC(=O)NCC3CCCO3)c3ccccc32)cc1 (stereo not given)	0	-3	-6	-15	84*	59*
CCOc1ccc(-c2nnc(N3CCCCC3)c3ccccc23)cc1	·	6	-14	·	-9	59*
Cc1c(Cl)sn(-c2ccc(Cl)cc2)c1=O	-97	97*	11	43	-8	-9
C[C@H](CO)N1C[C@H](C)[C@@H](CN(C)S(=O)(=O)c2cn(C)cn2)Oc2cc(C#Cc3ccccc3)ccc2S1(=O)=O	·	·	·	22	·	·
CC(=O)[C@@]1(O)Cc2c(O)c3c(c(O)c2[C@H](O[C@H]2C[C@H](N)[C@H](O)[C@H](C)O2)C1)C(=O)c1ccccc1C3=O	·	·	·	98*	95*	66*
COc1ccc(/C=C/c2cccc[n+]2C)c(O)c1	·	0	0	-5	-3	-16
Cc1cc(C)n2ncc(C(=O)NCc3ccc(Cl)cc3)c2n1	0	10	-8	·	-36	-3
CCOC(=O)c1sc(NC(=O)c2cccs2)cc1C	46	-48	-36	·	-40	-41
CCN(CC)c1ccc2c(C)cc(=O)oc2c1	13	-12	-11	-17	-6	-41
C[C@H]1CN([C@@H](C)CO)C(=O)c2cc(C#CC3CCCCC3)cnc2O[C@@H]1CN(C)C(=O)C1CCCCC1	·	·	·	-15	·	·
Cc1cc(C)nc(SCc2ccc(C(=O)N/N=C/c3cccc(O)c3O)cc2)n1	-44	42	52*	11	5	1
Cc1ccc2[nH]c3c(c2c1)CCCC3NC(=O)CCl (stereo not given)	·	55	87*	·	71*	7
C/C(=N/NC(=O)c1ccc(Br)o1)c1cccs1	66	-61	-18	-78	-22	-37
COc1ccc(C)cc1NC(=O)ON=C1CCCCC1	·	·	·	-8	-19	-6
COC1CC(C)C(OC)c2cc(O)cc(c2O)NC(=O)C(C)=CC=CC(C)C(OC(N)=O)C(C)=CC(C)C1OC (stereo not given)	·	72*	48*	16	34	1
SMILES	MITF TRPM1 HTS	TRPM1 prom inh	LMP1 NFkB inh	LGR2 inh	TWEAK-Fn14 inh	TROY signal inh
O=C1C(Nc2ccccc2)=C/C(=N/S(=O)(=O)c2cccs2)c2ccccc21	-95	95*	87*	·	97*	48
COc1cc(/C=N/Nc2ccccn2)ccc1OCC(C)C	90*	-88	-28	-41	-46	-92
CCN(CC)CCn1c(-c2ccc(C)cc2)nc(=S)c2c1CC(C)(C)OC2	0	-3	3	1	7	18
O=[N+]([O-])c1c(Nc2ccc(O)cc2)cc(Cl)c2nonc12	-95	96*	13	41	67*	83*
CCCc1ccc(C(=O)NC(=O)c2ccccc2O)cc1	·	4	6	·	57*	34
Cc1cccc(N2NC(=O)/C(=C/c3ccc(-c4ccc(Cl)c(C(=O)O)c4)o3)C2=O)c1	-9	9	2	4	6	12
CCN1C(=S)SC(=O)C1=C1C=C(C)OC(C)=C1	91*	-87	-25	·	-51	-66
COc1ccc(C(=O)Nc2ccc3ncccc3c2)cc1	·	16	2	59*	75*	38
C[C@@H]1CN([C@H](C)CO)C(=O)c2cc(NC(=O)CCN3CCOCC3)ccc2O[C@H]1CN(C)C	·	·	·	-27	·	·
Cc1ccc2oc(C(Cl)(Cl)Cl)cc(=O)c2c1	-68	67*	3	-1	64*	11
O=C(O)c1ccc(/C=C(\c2nc3ccccc3[nH]2)c2nc3ccccc3s2)cc1	-7	7	-3	-35	2	-32
O=C(Nc1nc(-c2cc(Cl)sc2Cl)cs1)c1ccc(Br)s1	3	0	44*	·	47	5
Cc1ccc2c(c1)sc1nc(=O)n(-c3ccc(Cl)c(Cl)c3)c(=O)n12	12	-12	-19	·	55*	43
O=C(C[C@H]1C[C@H]2c3cc(NC(=O)NC4CCCCC4)ccc3O[C@H]2[C@@H](CO)O1)NCc1ccccc1	·	·	·	3	·	·
COc1ccccc1S(=O)(=O)N[C@H]1CC[C@H](CCn2cc(C3CC3)nn2)O[C@H]1CO	·	·	·	1	·	·
COc1ccc(NS(=O)(=O)c2cccc(NC(=O)CCC(=O)c3ccc(Cl)cc3)c2)cc1	-29	31	15	·	75*	34
COC(=O)c1ccc2c(c1)C(C)(C)C(/C=C/c1ccccc1O)=[N+]2C	-104	105*	-22	56*	87*	14
Cc1ccc(OCC(=O)Nc2ccc(F)cc2)c([N+](=O)[O-])n1	104*	-92	-20	-60	-22	-46
CO[C@H]1CN(C)C(=O)c2ccc(NS(=O)(=O)c3ccccc3)cc2OC[C@@H](C)N(C)C[C@H]1C	·	·	·	9	·	·
CC(C)CC(=O)/C=C/n1c(=S)oc2ccccc21	-75	76*	66*	-28	99*	15
COc1ccc(CC(=O)OCC(=O)N2CCN(S(=O)(=O)c3ccc(C)cc3C)CC2)cc1OC	2	1	1	10	10	7
CCOC(=O)c1c(CN2CCN(C)CC2)n(-c2ccccc2)c2cc(Br)c(O)cc12	-30	30	-24	2	8	15

Compound activity deposited in PubChem by several laboratories.
